From PubChem BioAssay AID720492 (Broad Institute, 2013)
The source made the active and inactive calls.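 Rule for the calls: active = unnormalized dose curve rising to cross level 40 at or below the top tested dose; inconclusive = flat fit at moderately raised activity, or poor fit; inactive = the rest.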

Experiment: miR-27b level by RT-PCR, dose response, miR-122 / miR-27b project, Huh7 cells, cherry-pick, activator set (AID 720492)
Conditions: Huh7 miR-27b levels, qRT-PCR, 48 h; series mostly up to 35 µM

outcome, inactive:
C[C@@H]1CN([C@@H](C)CO)S(=O)(=O)c2ccc(C#Cc3ccncc3)cc2O[C@H]1CN(C)C(=O)C1CCOCC1, C[C@H](CO)N1C[C@H](C)[C@@H](CN(C)C(=O)C2CCOCC2)Oc2cc(C#Cc3ccncc3)ccc2S1(=O)=O, C[C@@H]1CN([C@H](C)CO)S(=O)(=O)c2ccc(C#Cc3ccncc3)cc2O[C@H]1CN(C)C(=O)C1CCOCC1, C[C@@H]1CN([C@H](C)CO)S(=O)(=O)c2ccc(C#Cc3ccncc3)cc2O[C@@H]1CN(C)C(=O)C1CCOCC1, CNC[C@@H]1Oc2cc(C#CC3CCCCC3)ccc2S(=O)(=O)N([C@@H](C)CO)C[C@@H]1C, CO[C@@H]1CN(C)C(=O)c2cc(NC(=O)c3cccc(Oc4ccccc4)c3)ccc2OC[C@H](C)NC[C@@H]1C, CN1C(=O)c2cc(NC(=O)c3cccc(F)c3)ccc2OC[C@@H]2O[C@H](CC(=O)O)CC[C@@H]21, CN1C(=O)c2cc(NC(=O)c3cccc(F)c3)ccc2OC[C@H]2O[C@@H](CC(=O)O)CC[C@@H]21, COCC(=O)N(C)C[C@H]1Oc2cc(-c3ccccc3F)ccc2S(=O)(=O)N([C@H](C)CO)C[C@H]1C, CN1C(=O)c2cc(NC(=O)c3cccc(F)c3)ccc2OC[C@@H]2O[C@H](CC(=O)O)CC[C@H]21, CN1C(=O)c2cc(NC(=O)c3cccc(F)c3)ccc2OC[C@H]2O[C@H](CC(=O)O)CC[C@@H]21, C[C@H]1CN([C@@H](C)CO)C(=O)c2cc(-c3ccc(C#N)cc3)cnc2O[C@H]1CN(C)Cc1cncnc1, COCC(=O)N(C)C[C@@H]1Oc2ncc(-c3ccc(C#N)cc3)cc2C(=O)N([C@@H](C)CO)C[C@@H]1C, COc1ccc(-c2cnc3c(c2)C(=O)N([C@@H](C)CO)C[C@H](C)[C@H](CN(C)S(=O)(=O)c2ccc(OC)cc2)O3)cc1, COc1cccc(C(=O)Nc2ccc3c(c2)C(=O)N(C)C[C@@H](OC)[C@@H](C)CN[C@@H](C)CO3)c1, C[C@H]1CN([C@@H](C)CO)C(=O)c2cc(-c3ccc(C#N)cc3)cnc2O[C@H]1CN(C)C(=O)c1ccccc1, COc1ccc(S(=O)(=O)N(C)C[C@@H]2Oc3ncc(/C=C/c4ccccc4)cc3C(=O)N([C@@H](C)CO)C[C@@H]2C)cc1, COCC(=O)N(C)C[C@H]1Oc2cc(-c3ccc(C#N)cc3)ccc2S(=O)(=O)N([C@H](C)CO)C[C@H]1C, COCC(=O)N(C)C[C@H]1Oc2cc(-c3ccccc3F)ccc2S(=O)(=O)N([C@@H](C)CO)C[C@H]1C, CCCC#Cc1ccc2c(c1)O[C@H](CN(C)C(=O)COC)[C@H](C)CN([C@@H](C)CO)S2(=O)=O, C[C@H]1CN([C@@H](C)CO)S(=O)(=O)c2ccc(C#Cc3ccncc3)cc2O[C@@H]1CN(C)C(=O)C1CCOCC1
